# Records with an inconclusive call do not appear. A number with no mark means an inactive call. Active and inactive are the calls of the source. Calls come from the whole dose curve; as a rule, active = well fitted inhibition curve with a large enough effect; inconclusive = small, poorly fitted or top-dose-only effect; inactive = no such curve, though single readings can be large or run the other way.
# Molecular target: Luciferin 4-monooxygenase (Photinus pyralis) (UniProt P08659)
# Experiment: FLuc inhibitory activity for the follow-up compounds in a biochemical assay with an in-house formulation of detection reagent
# Conditions: purified FLuc, luminescence; series mostly up to 25.6 µM; activity change, negative = inhibition: at the top concentration
# Source text: NCGC Assay Overview: Firefly (Photinus pyralis) luciferase is one of the most commonly used transcriptional reporters. It is considered one of the more dynamically responsive reporters - that is, responsive to changes in reporter transcription - as it requires no post-translational modifications and is enzymatically active directly after protein synthesis (Wood, 1998). With no endogenous expression in mammalian cells and without the requirement of external excitation, it offers very little background signal, thus generally providing excellent signal to background for most assays. Previous profiling work to determine the prevalence of compounds that affect FLuc enzymatic activity (PubChem AID 411) identified that ~3% of the MLSMR library (then at ~72K) inhibited FLuc (Auld et al., 2008). […] Of the compounds identified in this profile that inhibited FLuc, 151 compounds were selected for further analysis, in an effort to better understand their mode of inhibiting FLuc. The assay described here was to determine the activity of the compounds in a FLuc assay that used an in-house formulation of detection reagent.
# NCGC Assay Protocol Summary: Reagents: 300mM Tris-HCl, 300mM Trizma base, 300mM MgCl, 1% Triton-X100, 5mM DTT, 500uM Coenzyme A trilithium salt (Sigma #C3019),450uM ATP (Sigma #A7699), 1mM D-luciferin sodium salt monohydrate (Biosynth #L8240); 10nM P. pyralis luciferase (Sigma #L9506) Control compounds used were two known firefly luciferase inhibitors (3-(5-(3-chlorophenyl)-1,2,4-oxadiazol-3-yl)benzoic acid and 5-(2-fluorophenyl)-3-phenyl-1,2,4-oxadiazole), and DMSO. Assay Summary: Six microliters of buffer containing firefly luciferase (final concentrations: 50mM Tris acetate, 10nM P. pyralis luciferase) are dispensed into each well of a Greiner white, solid-bottom 1536-well format plate using a flying reagent dispenser (FRD). These assay plates were then treated with 23nL of compound or DMSO using a Kalypsys pin tool, which allows for delivery of a 12-point intraplate titration of each compound to the assay plate (quantitative HTS), with final compound concentrations ranging from approximately ~25uM to 0.1nM. Three microliters of 3X in-house detection reagent was then delivered by FRD to each well (final concentrations in assay: 300mM Tris-HCl, 300mM Trizma base, 300mM MgCl, 1% Triton-X100, 5mM DTT, 500uM Coenzyme A trilithium salt, 450uM ATP, 1mM D-luciferin sodium salt monohydrate). Luciferase activity was then measured using a ViewLux CCD imager (PerkinElmer), with an average exposure time of 2-30 seconds (2X binning, medium/high gain).
# Chain of Luciferin 4-monooxygenase (Photinus pyralis) (P08659 whole entry, looked up): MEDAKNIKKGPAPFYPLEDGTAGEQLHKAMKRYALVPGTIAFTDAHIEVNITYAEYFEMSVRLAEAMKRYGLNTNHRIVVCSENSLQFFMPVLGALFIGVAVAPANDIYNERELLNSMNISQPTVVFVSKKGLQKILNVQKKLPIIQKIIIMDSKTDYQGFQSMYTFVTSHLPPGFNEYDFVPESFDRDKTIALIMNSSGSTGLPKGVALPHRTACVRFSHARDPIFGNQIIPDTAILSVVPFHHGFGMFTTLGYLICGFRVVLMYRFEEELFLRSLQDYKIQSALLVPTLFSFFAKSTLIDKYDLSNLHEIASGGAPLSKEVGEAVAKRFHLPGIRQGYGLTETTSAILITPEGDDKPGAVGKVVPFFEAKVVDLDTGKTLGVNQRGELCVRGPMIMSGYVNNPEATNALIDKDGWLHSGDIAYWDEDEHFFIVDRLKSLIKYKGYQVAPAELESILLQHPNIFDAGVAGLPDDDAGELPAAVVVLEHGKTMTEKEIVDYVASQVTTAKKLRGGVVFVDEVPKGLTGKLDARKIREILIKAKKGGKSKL
Structure (SMILES),Potency,"activity change, negative = inhibition [%]"
Cc1ccc2nc(-c3ccc(NC(=O)CN4CCN(C(=O)c5ccco5)CC4)cc3)sc2c1,2.46 µM (active),
Oc1ccc(-c2nc3ccccc3s2)c(O)c1,,-6.99
CN(C)S(=O)(=O)c1ccc(C(=O)Nc2cccc(C(=O)O)c2)cc1,,-9.26
CN(C)S(=O)(=O)c1ccc(C(=O)Nc2ccccc2C(=O)O)cc1,,-6.75
Nc1ccc(-c2nc3cc(N)ccc3s2)cc1,8.74 µM (active),
COc1cc(OC)cc(C(=O)Nc2ccccc2-c2nc3ccccc3s2)c1,,-6.18
COc1ccc2nc(NC(=O)c3ccco3)sc2c1,6.94 µM (active),
CC(C)(C)NC(=O)c1ccccc1-c1nc2ccccc2s1,,16.5
CCn1c(C)nc2cc(-c3nc4n(n3)Cc3ccccc3-4)ccc21,0.155 µM (active),
Cc1ccc(C(=O)Nc2ccc(C(=O)O)cc2)cc1S(=O)(=O)Nc1ccccc1,,-13.9
O=C(Nc1ccccc1C(=O)O)c1ccc(NC(=O)C2CC2)cc1,7.79 µM (active),
CC(=O)Oc1ccc(C(=O)Nc2ccccc2C(=O)Nc2ccc(C(=O)O)cc2)cc1,,-24.4
COc1ccc2nc(NC(=O)c3ccc(S(=O)(=O)N4CCCC(C)C4)cc3)sc2c1 (stereo not given),,-0.118
O=C(Cc1ccc(Cl)cc1)Nc1cccc(C(=O)Nc2ccccc2C(=O)O)c1,,9.02
O=C(O)c1ccccc1NC(=O)c1ccccc1Nc1ccccc1,,-3.26
O=C(Nc1c(Cl)cc(Cl)cc1-c1nc2ccccc2s1)c1ccc(Br)o1,13.8 µM (active),
COc1ccc2nc(NC(=O)c3ccc(NS(=O)(=O)c4cccs4)cc3)sc2c1,,45.8
O=C(Nc1ccccc1C(=O)O)c1cccc(C(=O)Nc2ccccc2C(=O)O)c1,,-16.8
O=C(O)c1cccc(NC(=O)c2ccccc2NC(=O)c2ccccc2F)c1,,-13.8
COc1ccc(CC(=O)Nc2cccc(C(=O)Nc3ccccc3C(=O)O)c2)cc1OC,,6.03

Structure (SMILES),Potency,"activity change, negative = inhibition [%]"
CCOc1c(Cl)cc(C(=O)Nc2ccccc2C(=O)O)cc1Cl,,-14.5
Cc1c(NS(C)(=O)=O)cccc1-c1nc2ccccc2s1,,4.59
COc1ccc2nc(NC(=O)c3ccc([N+](=O)[O-])o3)sc2c1,9.8 µM (active),
COc1ccc(C(=O)Nc2ccccc2C(=O)N/N=C/c2ccc(O)c(OC)c2)cc1,0.011 µM (active),
Nc1ccc(-c2nc3ccc(C(=O)O)cc3s2)cc1,5.51 µM (active),
COc1ccccc1C(=O)Nc1ccc(C(=O)O)cc1,,-16.7
O=C(Nc1ccccc1-c1nc2ccccc2s1)c1cccnc1,,-17.1
CC(C)c1ccc(-c2nc3ccccc3s2)cc1,0.098 µM (active),
O=C(O)c1cccc(NC(=O)c2cccc(S(=O)(=O)N3CCCCC3)c2)c1,,-2.55
CN=c1scc(-c2ccccc2F)n1/N=C/c1ccc[nH]1,0.123 µM (active),
Cc1cccc(NS(=O)(=O)c2cccc(C(=O)Nc3cccc(C(=O)O)c3)c2)c1,,8.12
O=C(Nc1ccccc1C(=O)O)c1cccc(S(=O)(=O)Nc2ccc(Br)cc2)c1,,3.86
O=C(Nc1ccccc1C(=O)O)c1cccc(NC(=O)c2ccc(Br)o2)c1,,-16.6
O=C(O)c1ccc(NC(=O)c2cccc(C(=O)Nc3ccc(C(=O)O)cc3)c2)cc1,,-13.4
Cn1c(N/N=C/c2cc3ccccc3nc2Cl)nc2ccccc21,,-15.9
O=C(O)c1cccc(NC(=O)c2cccc(S(=O)(=O)N3CCc4ccccc43)c2)c1,,-6.28
O=C(Nc1cccc(-c2nc3ccccc3s2)c1)c1cc(-n2cnnc2)ccc1Cl,,12.7
COc1ccc(CC(=O)Nc2ccc(-c3nc4ccccc4s3)c(C)c2)cc1,11 µM (active),
C/C(=N\NC(=O)c1ccccc1NC(=O)c1ccc(Cl)cc1)c1ccncc1,1.1 µM (active),
O=C(Nc1ccccc1C(=O)O)c1ccc(NC(=O)C2CCCCC2)cc1,,3.23

# From PubChem BioAssay AID602475 (National Center for Advancing Translational Sciences (NCATS), 2012)
